From PubChem
RE007 growth inh = less growth of the S. pombe RE007 Vpr strain | S. pombe RE007 Vpr strain, BacTiter-Glo ATP luminescence, 24 h | Potency, µM (titrated, usually from 92.2 µM), for inactives: at the highest dose activity change, negative = less growth, usual class: inhibitors | 360,000 compounds, 0.21% hits; active = well fitted falling curve with a large enough effect; inconclusive = small, poorly fitted or top-dose-only effect; inactive = no such curve, though single readings can be large or run the other way; note: nearly all actives have a fitted effect of over 50% in size
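Fission yeast RE007 carrying one integrated HIV-1 vpr copy, seeded at OD 0.01 in PMG+AL medium with 23 nL pinned compound. Grown 24 h at 30 degrees; viability read by BacTiter-Glo luminescence after 5 min.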
FMDV inh = foot and mouth disease virus antiviral activity. 410,000 compounds, 1.2% hits. AID 1159524. FMDV antiviral cell-based qHTS. Potency, µM (top dose mostly 57.9 µM), without a hit: at the top dose activity change, negative = inhibition, actives largely listed as inhibitors; calls by dose curve; tested in HEK293T cells; note: read-out not given here; nearly all actives have a fitted effect of over 45% in size
Tb PYK inh = blocks Trypanosoma brucei pyruvate kinase; TbPYK enzyme, Kinase-Glo Plus ATP luminescence, 45 min; Q57TT1; AID 624173; Potency, µM (doses to about 76.8 µM), for inactives: at the top dose activity, negative = inhibition, hits mostly inhibitors; 410,000 compounds, 0.12% hits; note: nearly all actives have a fitted effect of over 50% in size
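Luminescence from Kinase-Glo Plus, added after a 45-minute room-temperature reaction, served as the end-point read-out. The enzyme and substrate were preincubated with compound before ADP (130 uM final) initiated turnover. Concentration-effect curves came from normalized qHTS data.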
Sm TGR block = S. mansoni TGR enzyme inhibition. Q962Y6. purified TGR, DTNB reduction, TNB absorbance 405 nm. Potency, µM (titrated, usually from 114 µM), without a hit: top-dose activity change, negative = inhibition, usual class: inhibitors. 360,000 compounds, 3% hits; note: nearly all actives have a fitted effect of over 60% in size
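Kinetic colorimetric format: TGR-catalysed, NADPH-driven DTNB reduction monitored via TNB absorbance. Enzyme dispensed at 20 nM; compound exposure 15 min at room temperature before reaction start.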
Active calls of the source: *. The list is not random: actives were taken first. Their share in the collection is about 3.7%. Unless noted, calls come from the whole dose curve; as a rule, active = well fitted curve in the direction sought with a large enough effect; inconclusive = small, poorly fitted or top-dose-only effect, or another doubt; inactive = no such curve, though single readings can be large; an effect the other way counts as inactive or inconclusive. % is set by controls: 0 for no effect and ±100 for the full control effect; potency is the fitted concentration of half-maximal effect.

How did CCCSc1oc(-c2cccs2)nc1S(=O)(=O)c1ccc(C)cc1 do in these assays?
FMDV inh: 17%; Tb PYK inh: -2%; Sm TGR block: 10%

How did CC(=O)c1ccc2c(c1)OCO2 do in these assays?
RE007 growth inh: -7%; FMDV inh: -21%; Tb PYK inh: -2%; Sm TGR block: -13%

How did CN(C)CCNc1oc(COc2ccc(-c3ccccc3)cc2)nc1C#N do in these assays?
RE007 growth inh: -7%; FMDV inh: -26%; Tb PYK inh: -8%; Sm TGR block: 45µM*

How did COc1ccc(O)c(CN2CCC3(CC2)c2ccccc2[C@@H](NC(=O)c2cccc(F)c2)[C@@H]3OC)c1 do in these assays?
FMDV inh: 2%

What do the screens show for `O=C(O)C1=C[C@H](c2ccc(Br)cc2)C[C@H](OCc2ccc(CO)cc2)O1`?
RE007 growth inh: 10%; FMDV inh: -8%; Tb PYK inh: 2%; Sm TGR block: 32µM*

Results for COc1ccc(CCNC(=O)CN(c2ccccc2)S(=O)(=O)N(C)C)cc1 ?
FMDV inh: -22%; Tb PYK inh: -4%; Sm TGR block: 14%

Results for COc1ccc(-c2nc(NC(=O)c3ccc(OCC(=O)Nc4ccc(F)cc4)c(OC)c3)sc2C)cc1 ?
RE007 growth inh: 1%; FMDV inh: 18µM*; Tb PYK inh: 1%; Sm TGR block: 5%

Results for O=C(NC(=S)Nc1ccccc1Br)C1CCCC1 ?
RE007 growth inh: inconclusive; FMDV inh: 37%; Tb PYK inh: -5%; Sm TGR block: 13µM*

Results for Cc1cc(NC(=O)CCS(=O)(=O)c2nc(-c3ccccc3)cc(C(F)(F)F)n2)no1 ?
RE007 growth inh: 1%; FMDV inh: 25µM*; Tb PYK inh: -2%; Sm TGR block: 32µM*

How did COc1cc(NC(=O)CSC2=Nc3ccccc3N=C(c3ccc(F)cc3)C2)cc(OC)c1 do in these assays?
FMDV inh: 0%; Tb PYK inh: -6%; Sm TGR block: -1%

What do the screens show for `O=C(NCc1cccnc1)c1ccc(COc2ccc3c(c2)CCC3)o1`?
RE007 growth inh: -4%; FMDV inh: 18µM*; Tb PYK inh: 2%; Sm TGR block: -12%

How did O=C(CCn1cncn1)NCC1Cc2cc(-c3ccsc3)cc(Cl)c2O1 (configuration not stated) do in these assays?
FMDV inh: 3%

Results for CCNC(=S)NCCC1=c2ccccc2=N/C1=C\c1c(O)n(C)c(=O)n(C)c1=O ?
RE007 growth inh: -6%; FMDV inh: 40µM*; Tb PYK inh: inconclusive; Sm TGR block: inconclusive

What do the screens show for `S=c1[nH]nc(Cc2cccs2)n1-c1ccccc1`?
RE007 growth inh: 4%; FMDV inh: -14%; Tb PYK inh: 8.9µM*; Sm TGR block: 7%

Results for C[C@@H](OC(=O)c1[nH]cnc1C(=O)NCc1ccc(CNC(=O)OC(C)(C)C)cc1)c1ccccc1 ?
RE007 growth inh: -5%; FMDV inh: 32µM*; Tb PYK inh: -2%

Results for C=CCNC(=O)/C(C#N)=C\c1cc(Cl)c(O)c(OCC)c1 ?
RE007 growth inh: -12%; FMDV inh: 8%; Tb PYK inh: 2%; Sm TGR block: 40µM*

How did Cn1nc([N+](=O)[O-])nc1S(C)(=O)=O do in these assays?
RE007 growth inh: -8%; FMDV inh: inconclusive; Tb PYK inh: -1%; Sm TGR block: inconclusive

What do the screens show for `COC(=O)c1ccccc1-c1cc(C)cc2c1OC(CNC(=O)c1ccn(C)n1)C2` (configuration not stated)?
FMDV inh: 10%

What do the screens show for `COC(=O)c1ccc(OC(=O)/C=C/c2ccco2)cc1`?
RE007 growth inh: 0%; FMDV inh: 23%; Tb PYK inh: -5%; Sm TGR block: -21%

Results for CC1=C(O)C(=O)C=C2C1=CC=C1C2(C)CCC2(C)C3CC(C)(C(=O)O)CCC3(C)CCC12C (configuration not stated) ?
RE007 growth inh: inconclusive; FMDV inh: -11%; Tb PYK inh: 35µM*

How did Cc1cccc2sc(NC(=O)c3ccc(OCC4CCCO4)cc3)nc12 (configuration not stated) do in these assays?
RE007 growth inh: -8%; FMDV inh: inconclusive; Tb PYK inh: 3%

What do the screens show for `Oc1ccc(-c2nc3c4c(ncn3n2)-c2ccccc2CC42CCCC2)cc1`?
RE007 growth inh: 6%; FMDV inh: 25µM*; Tb PYK inh: 10%; Sm TGR block: 0%
